This note sets out measurements from PubChem BioAssay.

The nature of experiment [1]: binders of probe aFSTL3 on microarray, primary screen, stem cell growth factor project, biochemical, small-molecule microarray, fluorescence 635/667 (AID 1064).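 Further: measures binding of the biotinylated anti-FSTL3 antibody to printed compounds.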 The note with it: higher = more signal.
The nature of experiment [2]: binders from COS7 lysate, DM2A8 probe, primary screen, torsin A project, cell lysate, small-molecule microarray, fluorescence 635/667 (AID 1065). The note with it: higher = more signal, COS7 lysate expressing mutant human TOR1A.
Experiment [3] is described as follows: binders of probe aFGF2 on microarray, primary screen, stem cell growth factor project, biochemical, small-molecule microarray, fluorescence 635/667 (AID 1067).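 Further: measures binding of biotinylated aFGF2 protein to printed compounds on slides; z-score merges feature fluorescence and signal-to-noise across triplicate slides.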 The note with it: higher = more signal.
A short description of experiment [4]: binders of probe aFGF10 on microarray, primary screen, stem cell growth factor project, biochemical, small-molecule microarray, fluorescence 635/667 (AID 1071).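 Further: score merges 667 nm spot intensity and signal to noise from triplicate slides.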 The note with it: higher = more signal.
The target of experiment [5] is Neurogenic locus notch homolog protein 2 (Homo sapiens) (UniProt Q04721). The experiment is described as follows: Notch2 binders on small-molecule microarrays, primary screen, biochemical, small-molecule microarray, 635 nm fluorescence, stem cell growth factors (AID 1073). The note with it: Notch2 binding, higher = more signal.
Experiment [6] concerns the target Pro-neuregulin-1, membrane-bound isoform (Homo sapiens) (UniProt Q02297). The experiment in a line: NRG1 binders on small-molecule microarrays, primary screen, psychiatric disease protein project, biochemical, small-molecule microarray, fluorescence 635/667 (AID 1075).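 Further: score combines 667 nm spot fluorescence with signal to noise.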 The note with it: NRG1 binding, 635 nm fluorescence, higher = more signal.
Experiment [7] relates to Neuregulin-1 EGF-like domain. The experiment in a line: binders of neuregulin-1 EGF-like domain, primary screen, biochemical, small-molecule microarray, 635 nm fluorescence (AID 1081).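 Further: binding of the protein to compounds printed on small-molecule microarray slides.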 The note with it: small-molecule microarray binding, higher = more signal.
Experiment [8] in a line: FRG1 promoter luciferase signal modulators, primary screen, FRG1 inhibition for FSHD, cell-based, C2C12 myotubes, firefly/Renilla luciferase, luminescence (AID 1084). The note with it: higher = more signal, called active from +8 up or from −8 down.
A short description of experiment [9]: binders of probe aFST on microarray, primary screen, stem cell growth factor project, biochemical, small-molecule microarray, fluorescence 635/667 (AID 1086).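 Further: score merges 667 nm fluorescence with signal-to-noise of each printed compound spot.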 The note with it: higher = more signal.
Experiment [10] is described as follows: binders of probe aHhip on microarray, primary screen, stem cell growth factor project, biochemical, small-molecule microarray, fluorescence 635/667 (AID 1087).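 Further: score merges spot fluorescence at 667nm with spot signal to noise ratio.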 The note with it: higher = more signal.

Molecules are shown by their SMILES. Active and inactive are the calls of the source.

Pro-neuregulin-1, membrane-bound isoform (Homo sapiens), sequence (Q02297 whole entry, looked up, the tested form may be a part, canonical isoform): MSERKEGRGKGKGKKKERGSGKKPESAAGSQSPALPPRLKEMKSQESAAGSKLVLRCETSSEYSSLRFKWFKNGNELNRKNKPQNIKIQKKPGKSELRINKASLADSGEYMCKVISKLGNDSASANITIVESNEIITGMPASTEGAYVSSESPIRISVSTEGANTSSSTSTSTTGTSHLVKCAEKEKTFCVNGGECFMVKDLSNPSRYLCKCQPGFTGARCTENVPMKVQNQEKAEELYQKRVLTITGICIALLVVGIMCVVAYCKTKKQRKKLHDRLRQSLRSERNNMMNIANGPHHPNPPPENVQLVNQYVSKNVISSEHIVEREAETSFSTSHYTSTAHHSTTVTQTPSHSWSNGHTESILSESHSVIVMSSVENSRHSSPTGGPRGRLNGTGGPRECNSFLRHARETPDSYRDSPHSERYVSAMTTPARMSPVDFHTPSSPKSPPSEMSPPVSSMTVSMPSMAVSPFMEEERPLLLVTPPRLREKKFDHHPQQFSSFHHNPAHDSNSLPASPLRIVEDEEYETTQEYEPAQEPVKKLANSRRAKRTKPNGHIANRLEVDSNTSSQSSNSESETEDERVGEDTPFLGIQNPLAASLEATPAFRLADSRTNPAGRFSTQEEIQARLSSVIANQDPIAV
Neurogenic locus notch homolog protein 2 (Homo sapiens), sequence (Q04721 whole entry, looked up, canonical isoform): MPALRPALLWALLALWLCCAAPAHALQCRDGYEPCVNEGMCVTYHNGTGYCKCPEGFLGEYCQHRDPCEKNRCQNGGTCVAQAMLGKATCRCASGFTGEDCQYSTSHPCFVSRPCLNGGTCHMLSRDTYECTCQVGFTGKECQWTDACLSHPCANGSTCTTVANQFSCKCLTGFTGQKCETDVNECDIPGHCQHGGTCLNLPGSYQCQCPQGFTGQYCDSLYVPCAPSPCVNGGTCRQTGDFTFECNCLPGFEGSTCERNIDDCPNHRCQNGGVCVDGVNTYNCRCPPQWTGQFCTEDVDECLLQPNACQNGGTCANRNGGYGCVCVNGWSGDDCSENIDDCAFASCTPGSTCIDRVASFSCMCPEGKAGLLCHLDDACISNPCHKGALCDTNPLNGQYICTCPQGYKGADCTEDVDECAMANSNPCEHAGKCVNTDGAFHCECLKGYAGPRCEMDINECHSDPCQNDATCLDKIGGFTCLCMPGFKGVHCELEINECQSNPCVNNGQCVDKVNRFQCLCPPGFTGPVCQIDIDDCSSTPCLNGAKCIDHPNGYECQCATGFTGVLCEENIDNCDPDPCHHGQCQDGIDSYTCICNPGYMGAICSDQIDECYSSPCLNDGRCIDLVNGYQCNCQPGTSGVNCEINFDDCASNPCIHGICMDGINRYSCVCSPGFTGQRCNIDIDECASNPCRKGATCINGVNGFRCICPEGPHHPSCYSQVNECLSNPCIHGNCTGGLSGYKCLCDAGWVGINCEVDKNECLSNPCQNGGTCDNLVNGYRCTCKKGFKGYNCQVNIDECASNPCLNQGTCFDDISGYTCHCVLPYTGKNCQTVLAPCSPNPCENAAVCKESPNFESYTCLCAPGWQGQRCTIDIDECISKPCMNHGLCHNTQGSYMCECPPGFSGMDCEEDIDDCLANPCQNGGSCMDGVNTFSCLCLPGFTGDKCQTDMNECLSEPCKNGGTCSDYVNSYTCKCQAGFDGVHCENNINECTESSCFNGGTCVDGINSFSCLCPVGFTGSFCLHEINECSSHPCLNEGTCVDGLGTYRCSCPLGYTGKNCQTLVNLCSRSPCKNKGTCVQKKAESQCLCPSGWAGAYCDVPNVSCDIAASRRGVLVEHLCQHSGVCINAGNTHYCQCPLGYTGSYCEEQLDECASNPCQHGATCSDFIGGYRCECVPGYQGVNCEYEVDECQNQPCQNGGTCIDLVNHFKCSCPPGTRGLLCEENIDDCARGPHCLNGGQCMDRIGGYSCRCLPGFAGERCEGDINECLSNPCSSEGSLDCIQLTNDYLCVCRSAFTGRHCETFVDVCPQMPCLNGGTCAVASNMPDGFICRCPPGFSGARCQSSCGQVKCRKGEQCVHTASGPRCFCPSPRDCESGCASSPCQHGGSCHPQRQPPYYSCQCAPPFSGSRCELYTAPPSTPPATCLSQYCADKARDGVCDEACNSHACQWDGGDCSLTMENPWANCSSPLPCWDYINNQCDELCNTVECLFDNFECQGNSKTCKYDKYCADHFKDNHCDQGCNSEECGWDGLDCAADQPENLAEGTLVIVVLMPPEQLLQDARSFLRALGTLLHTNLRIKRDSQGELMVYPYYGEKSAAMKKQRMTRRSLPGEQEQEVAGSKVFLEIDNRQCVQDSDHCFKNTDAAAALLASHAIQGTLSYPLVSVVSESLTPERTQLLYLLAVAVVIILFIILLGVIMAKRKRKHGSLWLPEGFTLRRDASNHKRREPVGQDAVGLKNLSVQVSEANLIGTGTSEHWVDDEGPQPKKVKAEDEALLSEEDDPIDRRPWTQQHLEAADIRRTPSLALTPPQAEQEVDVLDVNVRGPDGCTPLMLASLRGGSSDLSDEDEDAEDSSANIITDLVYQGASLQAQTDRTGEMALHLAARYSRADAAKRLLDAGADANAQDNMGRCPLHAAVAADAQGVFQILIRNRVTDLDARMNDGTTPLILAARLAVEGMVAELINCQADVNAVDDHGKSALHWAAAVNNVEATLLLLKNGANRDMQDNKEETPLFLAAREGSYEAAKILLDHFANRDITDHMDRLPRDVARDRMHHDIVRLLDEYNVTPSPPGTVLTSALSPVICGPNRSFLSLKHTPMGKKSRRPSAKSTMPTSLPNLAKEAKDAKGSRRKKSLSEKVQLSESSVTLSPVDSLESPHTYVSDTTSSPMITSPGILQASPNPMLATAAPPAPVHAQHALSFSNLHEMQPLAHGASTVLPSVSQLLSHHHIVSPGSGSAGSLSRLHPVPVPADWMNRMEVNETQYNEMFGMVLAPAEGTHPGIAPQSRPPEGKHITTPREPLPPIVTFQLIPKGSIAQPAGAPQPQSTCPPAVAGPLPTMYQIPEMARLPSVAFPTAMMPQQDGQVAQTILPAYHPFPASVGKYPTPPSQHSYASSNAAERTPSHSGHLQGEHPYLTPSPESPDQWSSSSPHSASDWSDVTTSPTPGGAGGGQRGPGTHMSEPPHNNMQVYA

Consider `C[C@]1(C(=O)NCC(F)(F)F)c2ccccc2C(=O)N(Cc2cc(F)cc(C(F)(F)F)c2)[C@H]1c1ccc(CO)cc1`, for which the composite z-score in experiment [1] was -0.599; in experiment [2], 0.553; in experiment [3] it was 0.274; in experiment [4], 0.0438; in [5], -0.94; in experiment [6], 1.74. In addition, the values for the composite z-score in [7], in experiment [9] and in experiment [10] were 0.623, -0.409 and 2.14, respectively. The z-score in [8] was -0.763 (inactive).
On to `Cc1ccc(N2C(=O)c3ccccc3[C@@H](C(=O)NCC(C)C)[C@@H]2c2ccc(CO)cc2)nc1`, for which the composite z-score in experiment [1] was 0.341; in [2] it was -0.751; in experiment [3], -0.161; in experiment [4], -0.494; in experiment [5], -1.07; in experiment [6] it was -0.265. Further, the figures for the composite z-score in experiment [7], in experiment [9] and in experiment [10] were 0.346, -0.473 and -0.0645, respectively. Also, the z-score in experiment [8] is -0.788 (inactive).
With `Cc1ccc(N2C(=O)c3ccccc3[C@@H](C(=O)NC(C)C)[C@@H]2c2ccc(CO)cc2)nc1`, the composite z-score is 0.675 in experiment [1]; -0.374 in [2]; -0.0598 in experiment [3]; 0.079 in experiment [4]; -0.333 in experiment [5]; -0.318 in experiment [6]. In addition, the composite z-score in experiment [7] was 1.27; in [9], -1.08; in experiment [10] it was -0.0994. Moreover, the z-score in [8] was 0.822 (inactive).
Turning to `C=CCC(OC(C)=O)[C@@H]1[C@@H](N(Cc2cc3ccccc3o2)C(=O)c2cccc3ccccc23)c2cc(OCCCO)ccc2N1C(=O)Cc1ccc2ccccc2c1` (stereo not given in full), the composite z-score in [1] was -0.0977; in experiment [2] it was 0.0901; in experiment [3] it was -0.0383; in [4] it was 0.0537; in [5] it was -0.127; in experiment [6] it was 0.144. Besides, the composite z-score in experiment [7] is 0.195; in [9], 0.309; in experiment [10], 0.0749. The z-score in experiment [8] is -2.3 (inactive).
In the case of `COC(=O)[C@@]1(Cc2ccc(F)cc2)[C@H]2c3cc(C(=O)N4CCCC4)n(Cc4ccc(Cl)c(C(F)(F)F)c4)c3C[C@H]2CN1C(=O)c1ccccc1`, the composite z-score in experiment [1] stood at 2; in experiment [2], 0.554; in experiment [3], 0.713; in experiment [4], 1.04; in experiment [5], 1.73; in experiment [6], 1.61. Also, the composite z-score in experiment [7] came to 1.14; in [9] it was 2.44; in experiment [10], 3.55. Further, the z-score in experiment [8] is 0.339 (inactive).
In the case of `CC(C)(C)OC(=O)CC[C@@]1(C(N)=O)N=C(c2ccc(OCCCO)cc2)O[C@@H]1c1ccccc1N=[N+]=[N-]`, the composite z-score came out at 0.0551 in experiment [1]; 1.86 in [2]; 0.0354 in [3]; 1.23 in experiment [4]; 1.46 in experiment [5]; 0.798 in [6]. Also, the composite z-score in experiment [7] was 1.36; in [9], 0.18; in experiment [10], -0.0645. Moreover, the z-score in [8] is 3.06 (inactive).
Consider `CCOC(=O)C[C@H]1[C@H](OC(=O)c2cc3ccccc3oc2=O)[C@@H](NC(=O)c2ccc3ccccc3c2)c2cc(OCCCO)ccc2N1C(=O)c1ccccc1`, for which the composite z-score in [1] is -0.444; in experiment [2] it was -0.183; in experiment [3] it was 0.0087; in experiment [4], 0.973; in [5], 0.525; in experiment [6], -0.0064. Further, the composite z-score was 1.13 in experiment [7], 0.623 in [9] and -0.0994 in experiment [10]. The z-score in [8] was 0.0705 (inactive).
`COCCCNC(=O)[C@@]1(C)c2ccccc2C(=O)N(Cc2ccccc2)[C@H]1c1ccc(CO)cc1`: the composite z-score is 0.235 in experiment [1]; 0.0748 in experiment [2]; -0.173 in experiment [3]; -0.979 in experiment [4]; -1.19 in experiment [5]; 1.88 in experiment [6]. For the same compound, the composite z-score in experiment [7] was 1.5; in [9], -0.353; in experiment [10] it was -0.147. Further, in [8], the z-score is -1.24 (inactive).
In the case of `C=CCC(OC(C)=O)[C@@H]1[C@@H](N(Cc2cc3ccccc3o2)C(=O)c2ccc(C)cc2)c2cc(OCCCO)ccc2N1C(=O)c1ccc(-c2ccccc2)cc1` (stereo not given in full), the composite z-score in [1] was -0.292; in experiment [2], 0.195; in experiment [3], 0.0337; in experiment [4] it was 0.18; in experiment [5] it was 0.127; in experiment [6], -0.158. Also, the composite z-score is -0.491 in [7], -0.21 in experiment [9] and 0.113 in experiment [10]. Also, the z-score in [8] was -1.35 (inactive).
Turning to `COCCCNC(=O)[C@@]1(Cc2ccccc2I)c2ccccc2C(=O)N(Cc2ccccc2)[C@H]1c1ccc(CO)cc1`, the composite z-score is 0.094 in experiment [1]; -0.785 in experiment [2]; -0.142 in [3]; -0.487 in [4]; -1.61 in experiment [5]; 0.542 in [6]. Also, the composite z-score in experiment [7] was 1.34; in experiment [9], -0.656; in [10], 0.0695. The z-score in experiment [8] is -4.46 (inactive).
For `[N-]=[N+]=NCc1ccccc1[C@H]1OC(c2ccc(OCCCO)cc2)=N[C@@]1(Cc1ccccc1)C(=O)NCC(O)CO` (stereo not given in full), the composite z-score in experiment [1] is 0.835; in [2], 0.768; in experiment [3] it was -0.127; in experiment [4], 0.407; in [5], 0.641; in experiment [6], 1.65. Moreover, the composite z-score in experiment [7] was 0.565; in [9] it was 0.1; in experiment [10], -0.146. In addition, in experiment [8], the z-score is -0.0633 (inactive).
Take `NC(=O)NCC#Cc1ccc2c(c1)[C@]1(C(=O)N2)[C@H](c2ccc(O)cc2)N2[C@H](c3ccccc3)[C@H](c3ccccc3)OC(=O)[C@H]2[C@@H]1C(=O)N1CCN(c2ncccn2)CC1`: the composite z-score in experiment [1] amounted to 0.687; in [2], 0.585; in [3], 0.0021; in [4], 0.516; in experiment [5], 0.0269; in experiment [6], 0.302. Further, the results for the composite z-score in experiment [7], in experiment [9] and in experiment [10] were 0.562, 0.38 and -0.191, respectively. The z-score in experiment [8] is -1.09 (inactive).
As for `[N-]=[N+]=NCc1ccccc1C[C@]1(C(=O)NCCN2CCOCC2)N=C(c2ccc(OCCCO)cc2)O[C@H]1c1ccccc1CN=[N+]=[N-]`, the composite z-score in experiment [1] was -0.199; in [2], -0.671; in experiment [3], 0.0011; in experiment [4], 1.12; in experiment [5] it was 1.03; in experiment [6] it was 1.11. The figures for the composite z-score in experiment [7], in experiment [9] and in [10] were 1.2, 1.26 and 0.0139, respectively. For the same compound, the z-score in experiment [8] was -0.0883 (inactive).
As to `COc1ccc([Si](C)(C)[C@H]2[C@H](CC(=O)N3Cc4ccccc4C[C@H]3CO)O[C@@]3(C(=O)N(Cc4cccc(I)c4)c4ccccc43)[C@@H]2C)cc1`, the composite z-score in [1] is -0.0638; in experiment [2], 2.29; in experiment [3], -0.0158; in [4], 0.142; in experiment [5], 0.379; in [6], 0.438. Moreover, the composite z-score in [7] was 0.853; in experiment [9], -0.186; in experiment [10], 0.289. Also, in experiment [8], the z-score was -2.84 (inactive).
Take `COC(=O)[C@@]1(Cc2ccc(OC)cc2)[C@H]2c3cc(C(=O)N4CCCC4)n(CCc4ccccn4)c3C[C@H]2CN1C(=O)c1ccccc1`: the composite z-score in experiment [1] is 0.587; in experiment [2], -0.0862; in experiment [3], 0.233; in experiment [4] it was 0.291; in experiment [5], 1.42; in experiment [6] it was 1.81. Also, the values for the composite z-score in [7], in [9] and in [10] were 1.13, 0.462 and 0.251, respectively. Moreover, in experiment [8], the z-score was 3.33 (inactive).
In the case of `CCCCC(=C=CC[C@H](O)c1ccccc1OCCO)C[C@H](O)c1cc(Cl)cc(Cl)c1O`, the composite z-score is -0.114 in experiment [1]; -0.257 in [2]; -0.0628 in experiment [3]; 0.583 in [4]; 0.151 in experiment [5]; 0.371 in [6]. In addition, the composite z-score in [7] is 1.1; in experiment [9], 0.0025; in experiment [10], -0.226. Further, in experiment [8], the z-score is -2.37 (inactive).
